From PubChem BioAssay (EPA / NIEHS)
Inconclusive results are not listed. Activity calls are given as the source filed them. The calls were made as follows: active = hit-call score of the fitted dose curve at least 0.9, where 1 is the maximum; inconclusive = response in the unintended direction; inactive = score below 0.9.

The molecules below were run against Cellular tumor antigen p53 (Homo sapiens) (UniProt P04637) (assay: TOX21_p53_BLA_p2_ratio: Tox21 HCT-116 p53 Agonism Beta-lactamase Assay, Ratio, Phase 2 (AID 2283592)).
Cellular tumor antigen p53 (Homo sapiens), sequence (P04637 whole entry, looked up, the tested form may be a part): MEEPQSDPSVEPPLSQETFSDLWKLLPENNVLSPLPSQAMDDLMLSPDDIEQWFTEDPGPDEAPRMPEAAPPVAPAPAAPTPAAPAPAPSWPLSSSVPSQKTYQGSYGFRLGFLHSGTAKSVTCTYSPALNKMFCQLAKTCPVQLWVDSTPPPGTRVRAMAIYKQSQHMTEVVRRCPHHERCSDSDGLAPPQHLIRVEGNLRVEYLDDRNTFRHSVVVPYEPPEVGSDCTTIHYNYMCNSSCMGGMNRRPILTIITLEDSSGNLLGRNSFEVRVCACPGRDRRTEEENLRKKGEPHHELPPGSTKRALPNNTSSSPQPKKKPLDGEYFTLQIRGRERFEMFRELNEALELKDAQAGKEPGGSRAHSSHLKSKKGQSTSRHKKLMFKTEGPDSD
Description: TOX21_p53_BLA_p2 is a cell-based, single-readout assay that uses HCT116, a human intestinal cell line, […] in a 1536-well plate.TOX21_p53_BLA_p2_ratio is an assay readout measuring reporter gene via receptor activity and designed using inducible reporter (beta lactamase induction) detected with GAL4 b-lactamase reporter gene. The signal is derived from the ratio of cleaved (ch2) to uncleaved (ch1) reporter gene substrate used as the measure of target activity.Data from the assay component TOX21_p53_BLA_p2_ratio was analyzed into 1 assay endpoint. This assay endpoint, TOX21_p53_BLA_p2_ratio, was analyzed in the positive analysis fitting direction relative to DMSO as the negative control and baseline of activity. Using a type of inducible reporter, gain-of-signal activity can be used to understand changes in the reporter gene as they relate to the gene TP53. Furthermore, this assay endpoint can be referred to as a primary readout, because this assay has produced multiple assay endpoints and this ratio serves a reporter gene function to understand target activity. To generalize the intended target to other relatable targets, this assay endpoint is annotated to the DNA binding intended target family, where the subfamily is tumor suppressor.
Thawing Method: Place 14 mL of pre-warmed thaw medium into a 15 mL of conical tub. Remove the vial of cells to be thawed from liquid nitrogen and thaw rapidly by placing at 37C in a water bath with gentle agitation for 1-2 minutes. Decontaminate the vial by wiping with 70% ethanol before opening in a biological safety cabinet. Transfer the vial contents drop-wise into 14 mL of thaw medium in a sterile 15-mL conical tub. Centrifuge cells at 900 rpm for 4 minutes and resuspend in thaw medium. Transfer contents to the T75 tissue culture flask containing Thaw Medium and place flask in a humidified 37C/5% CO2 incubator. Switch to growth medium at first passage.Propagation Method: Aspirate medium, rinse once in DPBS, add 0.25% Trypsin/EDTA and swirl to coat the cell evenly. Add an equal volume of Growth Medium to inactivate Trypsin after 2-3 minutes incubation at 37C. Centrifuge cells at 900 rpm for 4 minutes and resuspend in growth medium. Cell should be passage or fed at least twice a week.Assay Protocol: Harvest cells from culture in growth medium and resuspend in assay medium. 2.2 Dispense 4000 cells/5 uL/well into 1536-well black/clear bottom plates using a Multidrop dispenser. After the cells were incubated at 37C for 5 hours, 23 nL of compounds dissolved in DMSO were transferred to the assay plate by a PinTool resulting in a 217-fold dilution. Incubate the plates for 16 hours at 37C, 5% CO2. Add 1 uL of 6X LiveBLAzer FRET B/G (CCF4-AM) Substrate Mixture to each well using a BioRAPTR dispenser and incubate the plates at room temperature for 2 hours. Measure fluorescence intensity at 460 and 530 nm emission and 405 nm excitation by an Envision detector. Data is expressed as the ratio of 460nm/530nm emissions. Add 4 uL of Cell-titer Glo to each well using BioRAPTR and incubate the plates at room temperature for 2 hours. Measure fluorescence intensity by a VewLux plate reader.
For CC(=O)Oc1cc(C(F)(F)F)ccc1C(=O)O, the outcome was “inactive”.
With O=C1OC(=O)C2CC=CCC12 (stereo not given) the outcome was “inactive”.
With CCCN(CC)C(CC)C(=O)Nc1c(C)cccc1C (stereo not given) the outcome was “inactive”.
With NS(=O)(=O)c1cc2c(cc1Cl)NC(Cc1ccccc1)NS2(=O)=O (stereo not given) the outcome was “inactive”.
CC(=O)N[C@@H](Cc1ccc(O)cc1)C(=O)O was tested, and the outcome was “inactive”.
In the case of CC(=O)OCC(=O)Nc1cc(C#N)cc(NC(=O)COC(C)=O)c1Cl, the outcome is reported as “inactive”.
For C1CCCNCCC1, the outcome was “inactive”.
Cc1cccc(O)c1N was tested, and the outcome was “inactive”.
For CC(C)OC(=O)CCC(=O)OC(C)C, the outcome was “inactive”.
C[Si](Cl)(c1ccccc1)c1ccccc1 was tested, and the outcome was “inactive”.
CN(C)CCC(O)(c1ccccc1)c1ccccc1Cl (stereo not given) was tested, and the outcome was “inactive”.
In the case of CCOC(=O)C1=C(C)NC(C)=C(C(=O)OC)C1c1cccc(Cl)c1Cl (stereo not given), the outcome is reported as “inactive”.
With [K+] the outcome was “inactive”.
With CO[C@@]1(NC(=O)C(C(=O)O)c2ccc(O)cc2)C(=O)N2C(C(=O)O)=C(CSc3nnnn3C)CO[C@@H]21 (stereo not given in full) the outcome was “inactive”.
NS(=O)(=O)c1ccc(Cl)c(S(N)(=O)=O)c1 was tested, and the outcome was “inactive”.
For C=CCCCC, the outcome was “inactive”.
With S=C(SSSSSSC(=S)N1CCCCC1)N1CCCCC1 the outcome was “inactive”.
For CC(C)N=C=NC(C)C, the outcome was “inactive”.
With NCC1CCC(C(=O)Oc2ccc(CCC(=O)O)cc2)CC1 (stereo not given) the outcome was “inactive”.
C=Cc1ccccn1 was tested, and the outcome was “inactive”.
O=C(O)[C@H]1CN(C/C=C/P(=O)(O)O)CCN1 was tested, and the outcome was “inactive”.
For Cc1cc(N)c(S(=O)(=O)O)cc1Cl, the outcome was “inactive”.
For C[n+]1ccn(Cc2ccccc2)c1, the outcome was “inactive”.
For OCCOc1ccc(OCCO)cc1, the outcome was “inactive”.
For CCC(O)c1ccccc1 (stereo not given), the outcome was “inactive”.
O=C(CO)[C@@H](O)[C@H](O)[C@@H](O)CO was tested, and the outcome was “inactive”.
With CCN(CC)CC(=O)Nc1c(C)cccc1C the outcome was “inactive”.
With CCCCCCOC(=O)c1cccnc1 the outcome was “inactive”.
With CC(C)=CCC[C@@](C)(O)[C@H]1CC=C(C)CC1 the outcome was “inactive”.
CCc1ccc(C(=O)C(C)CN2CCCCC2)cc1 (stereo not given) was tested, and the outcome was “inactive”.
For NCCCC(=O)O, the outcome was “inactive”.
With O=C1c2ccccc2C(=O)N1CO the outcome was “inactive”.
COc1ccc(-c2nc3ccc(C4=NNC(=O)CC4C)cc3[nH]2)cc1 (stereo not given) was tested, and the AC50 was 17.1 µM (active).
CCCCCCCCCCCCCCBr was tested, and the outcome was “inactive”.
In the case of Cc1ccc(/C(=C\CN2CCCC2)c2ccccn2)cc1, the outcome is reported as “inactive”.
For CCC(C=O)CC, the outcome was “inactive”.
With CN(C)CCN(Cc1ccccc1)c1ccccn1 the outcome was “inactive”.
In the case of NC(CO)C(=O)NNCc1ccc(O)c(O)c1O (stereo not given), the outcome is reported as “inactive”.
O=c1[nH]cnc2c1ncn2[C@@H]1O[C@H](CO)[C@@H](O)[C@H]1O was tested, and the outcome was “inactive”.
[O-][n+]1ccccc1SSc1cccc[n+]1[O-] was tested, and the outcome was “inactive”.
